# Assay results taken from PubChem BioAssay.
# The source made the active and inactive calls. Rule as the data show it, unless noted: active = inhibition above about 80%; inactive = the rest.
# Columns and labels:
# [1] = LFS_MB_P medulloblastoma growth inhibition, cell-based, chromothripsis tumors, cisplatin or BGB combos (AID 1671449); conditions: LFS_MB_P medulloblastoma cells;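 also: cells exposed for 96 hours; 0% = vehicle DMSO and 100% = killing by high DMSO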
# [2] = HDN33 neuroblastoma growth inhibition, cell-based, chromothripsis tumors, cisplatin or BGB combos (AID 1671450); conditions: HDN33 neuroblastoma cells, stronger effect = higher value;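 also: cells exposed to compound for four days; 0% = vehicle DMSO and 100% = cell killing by high DMSO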
# [3] = ICB984 medulloblastoma cell growth inhibition, synergistic combos for chromothripsis tumors, cisplatin or BGB combos (AID 1671451; call rule not given here;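 also: cells exposed for 96 hours before readout; 0% = vehicle DMSO and 100% = killing by high DMSO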); conditions: ICB984 medulloblastoma cells, drug combinations, stronger effect = higher value
# [4] = LFS_MB_1R medulloblastoma cell growth inhibition, synergistic combos for chromothripsis tumors, cisplatin or BGB combos (AID 1671452); conditions: LFS_MB_1R medulloblastoma cells, stronger effect = higher value;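 also: cells exposed for 96 hours before readout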
# [5] = HTB85 osteosarcoma cell growth inhibition, synergistic combos for chromothripsis tumors, BGB or cisplatin IC20 combos (AID 1671453); conditions: HTB85 osteosarcoma cells, drug combinations, stronger effect = higher value;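 also: cells exposed for 96 hours before readout; 0% = vehicle DMSO and 100% = high DMSO killing control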
# [6] = measured here: combination with BGB IC40, at 0.05 µM
smiles,measurement,setting,value
CCC(C)C(=O)OC1CC(C)C=C2C=CC(C)C(CCC3CC(O)CC(=O)O3)C21 (stereo not given),inhibition,"[1]; at 0.5 µM, stronger effect = higher value",-40.1% (inactive)
same,inhibition,"[1]; measured here: combination with BGB IC20, at 0.005 µM",-11.8%
same,inhibition,"[1]; measured here: combination with BGB IC40, at 0.005 µM",-21.9%
same,inhibition,[1]; [6],-1.78%
same,inhibition,"[1]; measured here: combination with cisplatin, at 0.5 µM, stronger effect = higher value",-46.1%
same,inhibition,"[1]; measured here: combination with cisplatin, at 5 µM, stronger effect = higher value",-44.5%
same,inhibition,"[2]; BGB combo, at 5 µM",63.1%
same,inhibition,[2]; at 0.5 µM,21.8% (inactive)
same,inhibition,"[2]; cisplatin combo, at 5 µM",52.4%
same,inhibition,"[2]; measured here: with BGB IC20 combination, at 0.5 µM",26.6%
same,inhibition,"[2]; measured here: with cisplatin IC20 combination, at 0.5 µM",11.5%
same,inhibition,"[2]; single agent, at 5 µM",65.1%
same,inhibition,"[3]; BGB IC20 combo, at 0.005 µM",0.285%
same,inhibition,"[3]; BGB IC40 combo, at 0.005 µM",16.8%
same,inhibition,"[3]; BGB IC40 combo, at 0.05 µM",20.5%
same,inhibition,[3]; at 0.5 µM,-5.66% (inactive)
same,inhibition,"[3]; cisplatin combo, at 0.05 µM",20.5%
same,inhibition,"[3]; cisplatin combo, at 0.5 µM",-11.6%
same,inhibition,"[3]; cisplatin combo, at 5 µM",-5.67%
same,inhibition,"[3]; measured here: 5 uM single agent, at 5 µM",-12.3%
same,inhibition,[4]; at 0.5 µM,22% (inactive)
same,inhibition,[4]; [6],-11%
same,inhibition,"[4]; measured here: combination with cisplatin, at 0.5 µM",12.3%
same,inhibition,"[4]; measured here: combination with cisplatin, at 5 µM",12%
same,inhibition,[5]; at 0.5 µM,-1.62% (inactive)
same,inhibition,"[5]; measured here: with BGB IC20, at 0.5 µM",-18.6%
same,inhibition,"[5]; measured here: with BGB IC20, at 5 µM",74.3%
same,inhibition,"[5]; measured here: with cisplatin IC20, at 0.5 µM",-1.27%
same,inhibition,"[5]; measured here: with cisplatin IC20, at 5 µM",74.6%
same,inhibition,"[5]; single agent, at 5 µM",73.5%
